Publication PMC7862700, “An all-to-all approach to the identification of sequence-specific readers for epigenetic DNA modifications on cytosine”

Key:
Test in all cases: DAPPL (digital affinity profiling via proximity ligation, sequencing); 10 mM Tris-HCl pH 7.5, 50 mM NaCl, 1 mM DTT, 4% glycerol, room temperature, 30 min; GST-TFs on glutathione beads, 16-mer random dsDNA library, 0.1% formaldehyde crosslink after washing; high values mean tight binding
Conditions in all cases: protein: recombinant; tags: N-terminal GST; dsDNA, one strand shown
[1] = biological target: ETV1 (Homo sapiens, UniProt P50549 1-477)
Outline: (§1)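 Pools of DNA-barcoded human transcription factors, expressed in yeast as GST fusions on glutathione beads and combined with a tag-only sample, were incubated with 200 nmole of a 16-mer random double-stranded DNA library. Incubation took 30 min at room temperature in Tris/NaCl/DTT/glycerol buffer and was followed by washing, 0.1% formaldehyde crosslinking, proximity ligation (BsaI/T4 ligase, 1 h, 37 °C), PCR amplification and sequencing on an Illumina NextSeq500. Binding signal is the ratio of a hexamer's read frequency for a factor to its frequency for the tag-only sample.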

[2] = biological target: T1, ERF (Homo sapiens, UniProt P50548 1-548)
T1 sequence: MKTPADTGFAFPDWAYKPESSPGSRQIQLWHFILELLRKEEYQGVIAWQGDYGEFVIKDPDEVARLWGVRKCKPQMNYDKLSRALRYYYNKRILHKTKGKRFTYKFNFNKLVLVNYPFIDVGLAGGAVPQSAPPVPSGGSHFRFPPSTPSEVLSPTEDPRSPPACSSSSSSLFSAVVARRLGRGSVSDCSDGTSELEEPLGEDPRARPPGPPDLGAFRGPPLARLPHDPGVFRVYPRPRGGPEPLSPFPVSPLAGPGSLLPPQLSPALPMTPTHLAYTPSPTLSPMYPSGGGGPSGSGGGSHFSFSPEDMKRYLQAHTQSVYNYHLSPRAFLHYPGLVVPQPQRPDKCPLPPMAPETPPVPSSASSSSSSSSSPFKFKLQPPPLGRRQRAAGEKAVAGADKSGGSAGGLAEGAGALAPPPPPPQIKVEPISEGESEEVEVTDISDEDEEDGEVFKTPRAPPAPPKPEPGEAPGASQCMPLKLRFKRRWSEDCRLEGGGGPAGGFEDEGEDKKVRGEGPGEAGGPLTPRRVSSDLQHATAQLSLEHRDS
Outline: as §1

[3] = biological target: T2, ETV3L (Homo sapiens, UniProt Q6ZN32 1-361)
T2 sequence: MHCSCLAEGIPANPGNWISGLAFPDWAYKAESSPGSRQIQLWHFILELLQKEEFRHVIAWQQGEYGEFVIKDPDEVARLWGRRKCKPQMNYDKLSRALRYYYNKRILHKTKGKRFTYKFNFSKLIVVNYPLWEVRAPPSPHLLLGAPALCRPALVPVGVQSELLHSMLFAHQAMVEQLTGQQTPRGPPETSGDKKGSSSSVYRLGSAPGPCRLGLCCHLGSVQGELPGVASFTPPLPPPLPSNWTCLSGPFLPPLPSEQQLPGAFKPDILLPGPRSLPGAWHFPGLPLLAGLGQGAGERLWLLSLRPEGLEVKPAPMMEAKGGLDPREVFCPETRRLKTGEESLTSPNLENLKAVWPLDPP
Outline: as §1

[4] = biological target: T3, ETS2 (Homo sapiens, UniProt P15036 1-469)
T3 sequence: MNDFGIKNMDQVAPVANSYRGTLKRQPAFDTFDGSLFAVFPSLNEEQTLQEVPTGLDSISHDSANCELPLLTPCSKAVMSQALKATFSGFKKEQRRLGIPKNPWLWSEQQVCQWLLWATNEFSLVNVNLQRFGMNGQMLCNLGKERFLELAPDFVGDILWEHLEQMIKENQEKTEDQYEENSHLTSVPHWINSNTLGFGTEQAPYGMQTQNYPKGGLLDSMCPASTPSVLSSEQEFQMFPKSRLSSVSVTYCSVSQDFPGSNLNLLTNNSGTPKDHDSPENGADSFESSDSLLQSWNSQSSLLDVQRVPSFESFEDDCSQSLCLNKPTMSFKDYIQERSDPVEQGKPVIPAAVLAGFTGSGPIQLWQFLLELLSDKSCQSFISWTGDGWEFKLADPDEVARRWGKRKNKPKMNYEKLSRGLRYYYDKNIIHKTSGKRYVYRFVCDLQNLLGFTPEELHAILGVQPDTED
Outline: as §1

[5] = biological target: T4, SPDEF (Homo sapiens, UniProt O95238 1-335)
T4 sequence: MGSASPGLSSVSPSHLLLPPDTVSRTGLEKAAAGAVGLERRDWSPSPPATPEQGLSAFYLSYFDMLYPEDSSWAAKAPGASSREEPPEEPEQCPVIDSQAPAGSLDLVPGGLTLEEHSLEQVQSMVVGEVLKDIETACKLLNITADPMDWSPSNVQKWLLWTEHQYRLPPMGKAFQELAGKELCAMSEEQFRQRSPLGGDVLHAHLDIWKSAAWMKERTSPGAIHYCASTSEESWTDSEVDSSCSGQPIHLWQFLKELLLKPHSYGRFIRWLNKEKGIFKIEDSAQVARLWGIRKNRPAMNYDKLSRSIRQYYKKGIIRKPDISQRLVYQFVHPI
Outline: as §1

[6] = biological target: T5, ETV7 (Homo sapiens, UniProt Q9Y603 1-341)
T5 sequence: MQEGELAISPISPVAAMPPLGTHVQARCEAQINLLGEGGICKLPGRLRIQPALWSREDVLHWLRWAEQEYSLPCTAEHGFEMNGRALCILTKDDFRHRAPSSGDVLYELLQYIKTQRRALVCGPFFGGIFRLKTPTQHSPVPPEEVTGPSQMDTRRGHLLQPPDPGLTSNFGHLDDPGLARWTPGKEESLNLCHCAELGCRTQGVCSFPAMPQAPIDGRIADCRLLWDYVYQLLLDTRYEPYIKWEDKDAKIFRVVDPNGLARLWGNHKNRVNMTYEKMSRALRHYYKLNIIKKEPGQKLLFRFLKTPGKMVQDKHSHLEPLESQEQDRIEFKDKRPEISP
Outline: as §1

[7] = biological target: T6, ELF5 (Homo sapiens, UniProt Q9UKW6-2 1-255)
T6 sequence: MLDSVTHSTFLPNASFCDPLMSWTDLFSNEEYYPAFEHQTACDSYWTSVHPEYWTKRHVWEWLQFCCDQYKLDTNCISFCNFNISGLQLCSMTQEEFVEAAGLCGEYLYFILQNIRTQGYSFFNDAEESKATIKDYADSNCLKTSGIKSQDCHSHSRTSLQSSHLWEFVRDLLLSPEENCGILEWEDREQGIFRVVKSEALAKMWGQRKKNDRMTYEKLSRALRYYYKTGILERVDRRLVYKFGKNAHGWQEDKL
Outline: as §1

[8] = biological target: T7, ETV3 (Homo sapiens, UniProt P41162-2 1-143)
T7 sequence: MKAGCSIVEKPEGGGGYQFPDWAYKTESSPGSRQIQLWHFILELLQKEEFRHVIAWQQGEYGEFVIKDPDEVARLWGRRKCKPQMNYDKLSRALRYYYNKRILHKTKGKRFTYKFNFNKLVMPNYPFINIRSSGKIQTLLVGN
Outline: as §1

[9] = biological target: ETV6 (Homo sapiens, UniProt P41212 1-452)
Outline: as §1

Sequence of ETV6 (P41212 whole entry): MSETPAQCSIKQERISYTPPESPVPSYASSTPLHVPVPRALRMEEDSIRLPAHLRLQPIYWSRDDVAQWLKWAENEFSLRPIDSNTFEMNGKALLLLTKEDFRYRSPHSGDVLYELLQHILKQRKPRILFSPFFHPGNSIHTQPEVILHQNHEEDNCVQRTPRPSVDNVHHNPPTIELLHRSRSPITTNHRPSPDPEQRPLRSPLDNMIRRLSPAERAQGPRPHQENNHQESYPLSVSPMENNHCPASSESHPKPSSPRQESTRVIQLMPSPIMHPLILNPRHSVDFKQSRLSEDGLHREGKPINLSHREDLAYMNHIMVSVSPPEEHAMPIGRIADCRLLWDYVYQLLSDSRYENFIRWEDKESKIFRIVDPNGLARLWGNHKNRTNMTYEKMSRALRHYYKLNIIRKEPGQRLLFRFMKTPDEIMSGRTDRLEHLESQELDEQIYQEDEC
Sequence of ETV1 (P50549 whole entry, the tested form may be a part): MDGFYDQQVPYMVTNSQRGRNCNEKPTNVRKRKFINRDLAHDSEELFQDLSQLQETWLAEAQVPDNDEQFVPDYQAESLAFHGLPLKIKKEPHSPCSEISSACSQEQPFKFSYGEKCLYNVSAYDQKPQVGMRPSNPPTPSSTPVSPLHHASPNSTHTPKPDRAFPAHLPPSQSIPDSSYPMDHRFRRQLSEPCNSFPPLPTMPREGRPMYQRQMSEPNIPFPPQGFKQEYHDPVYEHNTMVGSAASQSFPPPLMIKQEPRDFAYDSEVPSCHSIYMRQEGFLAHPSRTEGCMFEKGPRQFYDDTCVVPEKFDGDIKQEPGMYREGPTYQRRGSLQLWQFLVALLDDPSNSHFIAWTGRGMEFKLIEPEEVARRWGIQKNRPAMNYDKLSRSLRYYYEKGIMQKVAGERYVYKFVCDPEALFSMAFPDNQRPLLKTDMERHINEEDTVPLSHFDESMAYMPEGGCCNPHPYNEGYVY

## CTCTCT
[1]
  binding signal: 1.49 fold enrichment (6-mer frequency, TF over GST control)
[2]
  binding signal: 1.63 fold enrichment (6-mer frequency, TF over GST control)
[3]
  binding signal: 1.6 fold enrichment (6-mer frequency, TF over GST control)
[4]
  binding signal: 1.43 fold enrichment (6-mer frequency, TF over GST control)
[5]
  binding signal: 1.59 fold enrichment (6-mer frequency, TF over GST control)
[6]
  binding signal: 1.56 fold enrichment (6-mer frequency, TF over GST control)
[7]
  binding signal: 1.41 fold enrichment (6-mer frequency, TF over GST control)
[8]
  binding signal: 1.68 fold enrichment (6-mer frequency, TF over GST control)
[9]
  binding signal: 1.59 fold enrichment (6-mer frequency, TF over GST control)
